Measured values as given in PubChem BioAssay AID1159580 (chemical genetic matrix, 2015).
In all, about 5,500 compounds went through this assay and about 2,000 (36%) were called active. Roughly 18% stayed inconclusive and do not appear here. Cut-off read from the data, not from the text of the source: active = normalized growth mostly below about 0.91 (no sharp cut-off); inconclusive = no clear call, values can overlap the other calls; inactive = mostly above about 0.92. Some of the results follow.

Assay: chemical genetic growth profiling, strain panel (AID 1159580);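 note: tested at 20 µM; growth read once vehicle control cultures reached saturation at 30 °C; 1 = growth at the plate median or of vehicle wells; lower values mean less growth of the strain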
Conditions: S. cerevisiae deletion strains, growth OD

Measured: normalized growth

O=C1c2ccccc2C(=O)c2sccc21
active: locus YAR019C, strain CDC15, active compounds read low 0.556 | locus YBL105C, strain PKC1, active compounds read low 0.778 | locus YBR135W, strain CKS1, active compounds read low 0.716 | locus YBR136W, strain MEC1, active compounds read low 0.718 | locus YBR160W, strain CDC28, active compounds read low 0.75 | locus YDL017W, strain CDC7, active compounds read low 0.72 | locus YDL028C, strain MPS1, active compounds read low 0.749 | locus YDL101C, strain DUN1, active compounds read low 0.466 | locus YDL108W, strain KIN28, active compounds read low 0.752 | locus YDL132W, strain cdc53, active compounds read low 0.674 | locus YDL214C, strain PRR2, active compounds read low 0.233 | locus YDR052C, strain DBF4, active compounds read low 0.646 | locus YDR054C, strain cdc34, active compounds read low 0.556 | locus YDR226W, strain ADK1, active compounds read low 0.751 | locus YDR477W, strain SNF1, active compounds read low 0.209 | locus YER123W, strain YCK3, active compounds read low 0.183 | locus YER133W, strain GLC7, active compounds read low 0.225 | locus YFL009W, strain cdc4, active compounds read low 0.59 | locus YFL029C, strain CAK1, active compounds read low 0.4 | locus YFR003C, strain YPI1, active compounds read low 0.694 | locus YFR019W, strain FAB1, active compounds read low 0.171 | locus YFR028C, strain CDC14, active compounds read low 0.649 | locus YGR040W, strain KSS1, active compounds read low 0.182 | locus YGR052W, strain FMP48, active compounds read low 0.156 | locus YGR092W, strain DBF2, active compounds read low 0.152 | locus YHR030C, strain SLT2, active compounds read low 0.157 | locus YHR079C, strain IRE1, active compounds read low 0.211 | locus YHR082C, strain KSP1, active compounds read low 0.204 | locus YHR205W, strain SCH9, active compounds read low 0.124 | locus YIL147C, strain SLN1, active compounds read low 0.669 | locus YJL095W, strain BCK1, active compounds read low 0.154 | locus YJL128C, strain PBS2, active compounds read low 0.595 | locus YJL157C, strain FAR1, active compounds read low 0.227 | locus YJR016C, strain ILV3, active compounds read low 0.483 | locus YJR066W, strain TOR1 (second series), active compounds read low 0.147 | locus YJR066W, strain TOR1, active compounds read low 0.15 | locus YKL048C, strain ELM1, active compounds read low 0.33 | locus YKL067W, strain YNK1, active compounds read low 0.272 | locus YKL101W, strain HSL1, active compounds read low 0.209 | locus YKL193C, strain SDS22, active compounds read low 0.498 | locus YKL203C, strain TOR2, active compounds read low 0.158 | locus YLR113W, strain HOG1, active compounds read low 0.303 | locus YLR133W, strain CKI1, active compounds read low 0.196 | locus YLR403W, strain SFP1, active compounds read low 0.154 | locus YML070W, strain DAK1, active compounds read low 0.214 | locus YMR001C, strain CDC5, active compounds read low 0.614 | locus YMR205C, strain PFK2 (second series), active compounds read low 0.236 | locus YMR277W, strain FCP1, active compounds read low 0.46 | locus YNL006W, strain LST8, active compounds read low 0.593 | locus YNL020C, strain ARK1, active compounds read low 0.183 | locus YNL161W, strain CBK1, active compounds read low 0.636 | locus YNL183C, strain NPR1, active compounds read low 0.161 | locus YNL207W, strain RIO2, active compounds read low 0.473 | locus YNL222W, strain SSU72, active compounds read low 0.634 | locus YNL307C, strain MCK1 (second series), active compounds read low 0.16 | locus YOL078W, strain AVO1, active compounds read low 0.511 | locus YOL136C, strain PFK27, active compounds read low 0.192 | locus YOR061W, strain CKA2, active compounds read low 0.244 | locus YOR119C, strain RIO1, active compounds read low 0.221 | locus YOR231W, strain MKK1, active compounds read low 0.206 | locus YOR329C, strain SCD5, active compounds read low 0.579 | locus YPL031C, strain PHO85, active compounds read low 0.184 | locus YPL153C, strain RAD53, active compounds read low 0.207 | locus YPL204W, strain HRR25, active compounds read low 0.198 | locus YPL209C, strain IPL1, active compounds read low 0.684 | locus YPL256C, strain CLN2, active compounds read low 0.223 | locus YPR025C, strain CCL1, active compounds read low 0.705 | locus YPR106W, strain ISR1, active compounds read low 0.601 | locus YPR111W, strain DBF20, active compounds read low 0.691 | strain NNK1, active compounds read low 0.305 | strain TSCII, active compounds read low 0.527
